These entries were drawn from the full list.
aSyn UTR act: Activators working through SNCA 5'UTR binding (MLPCN); hit rate 7.1% among 300,000; activity score, % (tested at 7.5 µM), hits read low; alpha-synuclein 5'UTR reporter, activators screen; in the data active means activity score below about -60%
Of the large screens only hits and unclear results are named; the others gave an inactive call.

CN1CCc2c(sc(/N=C/c3c[nH]c4ccccc34)c2C#N)C1	aSyn UTR act -67.7
O=C(N/N=C/c1cnc2ccccc2n1)c1cccc(F)c1	aSyn UTR act -120.3
CC1(C)OC(=CC=Nc2ccc(Cl)cc2)OC1(C)C	none
COc1cc(NC(=O)c2csc3c2CCCC3)ncn1	aSyn UTR act -153
O=C(Nc1ccc(N2CCOCC2)c(Cl)c1)C1CCCCC1	aSyn UTR act -68.6
COc1ccc(C(=O)c2ccc(OC)cc2O)c(O)c1	aSyn UTR act -119.5
O=C(N/N=C/C=C/c1ccco1)c1ccccc1Cl	aSyn UTR act -107
CCOC(=O)c1c(CNc2ccncc2)n(C)c2cc(Br)c(O)cc12	aSyn UTR act -62
CC1CCc2c(sc(/N=C/c3cccnc3)c2C(N)=O)C1 (stereo unspecified)	aSyn UTR act -102.8
CCOc1ccc(C(=O)Nc2nc3ccccc3[nH]2)cc1OCC	aSyn UTR act -172
Cc1nc(NCCOc2ccccc2)sc1C(=O)Nc1ccccc1	aSyn UTR act -88
COc1ccc(C)cc1NC(=O)CNC(c1ccccc1)c1ccc(C)cc1 (stereo unspecified)	none
CC(=O)c1ccc(NC(=S)NCCc2ccc(S(N)(=O)=O)cc2)cc1	aSyn UTR act -79.6
O=[N+]([O-])c1cccc(-c2nc(-c3ccccc3)no2)c1	aSyn UTR act -134
CN(c1ccc(C(=O)Nc2ccccn2)cc1)S(=O)(=O)c1ccccc1	aSyn UTR act -133
Cc1ccc(C(=O)CCc2ccc(N)cc2)cc1	aSyn UTR act -77.3
COc1ccc(/C=N/Nc2cc(N(C)C)nc(N(C)C)n2)cc1	aSyn UTR act -65
Cc1cccc(NC(=O)c2ccc3c(c2)CCN3S(C)(=O)=O)c1	aSyn UTR act -202.6
Cc1ccccc1OCc1nc2ccccc2c(=O)n1/N=C/c1ccco1	aSyn UTR act -66
Cc1cccc(CN2C(=O)/C(=C\c3ccc(C(=O)NCCCN4CCN(C)CC4)cc3)Oc3ccccc32)c1	none
CCc1ccc(NC(=S)N2CCCCCCC2)cc1	aSyn UTR act -123
O=C1C(Cl)=C(NCCCN2CCOCC2)C(=O)N1CCc1ccccc1	aSyn UTR act -126
CC1(C)CC(=O)c2sc(NC(=O)C(C)(C)C)nc2C1	aSyn UTR act -184.0
C#CC(=O)N(c1cccc(OC)c1)C(C(=O)NC1CCCC1)c1cccs1 (stereo unspecified)	none
CCn1nc(C)c(/C=N/NC(=O)c2ccoc2C)c1C	aSyn UTR act -112
COc1ccc(C(=O)O/N=C(\N)c2ccccn2)cc1	none
Cc1ccc(-c2ccc(NC(=O)C3C4C=CC(C4)C3C(=O)O)cc2)o1 (stereo unspecified)	aSyn UTR act -180.6
CCc1ccc(-c2cc(C(=O)Nc3c(C)n(C)n(-c4ccccc4)c3=O)c3ccccc3n2)s1	aSyn UTR act -68.3
COc1ccc(-c2csc(-c3ccc(O)cc3)n2)cc1	aSyn UTR act -215
O=C(Oc1ccc2ccc(O)cc2c1)c1ccccc1Cl	aSyn UTR act -128
COc1ccc(-c2cn(CC3CCCCC3)nn2)cc1	aSyn UTR act -120.5
O=c1cc(-c2cccc(Br)c2)oc2cccc(O)c12	aSyn UTR act -140.5
FC(F)Sc1ccc(N=C2NN=C(c3ccc4c(c3)OCCO4)CS2)cc1	aSyn UTR act -127
Cc1nnc(SCc2ccccc2)nc1-c1ccccc1	aSyn UTR act -124
Cc1ccc(C(=O)c2c3ccccc3[n+]([O-])n2[C@@H](C)C(N)=O)cc1	aSyn UTR act -86.6
Cc1ccc(C(=O)c2cc([N+](=O)[O-])ccc2N2CCN(C)CC2)cc1	none
CCCCOC(=O)Nc1ccc(C(C)C)cc1	aSyn UTR act -276
CCn1c(SCc2nc3ccccc3s2)nnc1-c1ccccc1	aSyn UTR act -116.9
CC(C)c1ccc(CNc2ccc([N+](=O)[O-])cn2)cc1	aSyn UTR act -77.9
CCCc1nn(C)c(C(=O)Nc2ccc(CC)cc2)c1Cl	aSyn UTR act -74
Cc1cc(C)n(-c2ccc(C(=O)Nc3sccc3C(N)=O)cc2)n1	aSyn UTR act -139.1
O=C(Cn1nnc(-c2ccc(OCc3ccccc3F)cc2)n1)N1CCOCC1	aSyn UTR act -69.8
COc1ccc(-c2coc3cc(O)cc(O)c3c2=O)cc1	aSyn UTR act -114.6
Cn1c(N)c(C(=O)/C=C/c2ccccc2)c(=O)[nH]c1=O	aSyn UTR act -140
O=C(CN1C(=O)CCC1=O)c1ccc(-c2ccccc2)cc1	aSyn UTR act -81.7
COc1ccc(-c2nnc(SCC(=O)c3cccs3)o2)cc1	aSyn UTR act -140
COc1ccccc1/C=C/C(=O)Nc1ccc2c(c1)OCCO2	aSyn UTR act -145
O=C1N=C(N2CCCCC2)SC1=C1CCCC1	aSyn UTR act -81
O=C(CCc1nnc(-c2ccc3c(c2)OCO3)o1)N1CCC(c2ccc(F)cc2)C1 (stereo unspecified)	aSyn UTR act -104.0
Cc1ccc(-c2nnc(-c3ccc(Br)cc3)o2)o1	aSyn UTR act -135
CC(=O)N/C(N)=N/c1nc(=O)c2ccccc2s1	aSyn UTR act -99
Clc1ccc(N2CCN(c3cnc4ccccc4n3)CC2)cc1	aSyn UTR act -137
COc1cc(OC)cc(C(=O)O/N=C(\N)c2ccccn2)c1	aSyn UTR act -129.6
COc1ccc(NC(=O)c2csc3c2CCCC3)cc1	aSyn UTR act -193
CS(=O)(=O)N1CCc2cc(C(=O)OCC(=O)c3ccccc3)ccc21	aSyn UTR act -138.3
CCOc1ccc2oc(C(=O)NCC3CCCO3)c(C)c2c1 (stereo unspecified)	aSyn UTR act -100
O=C(NC(=S)Nc1ccc(N2CCCC2)cc1)c1ccccc1[N+](=O)[O-]	aSyn UTR act -104
Cc1csc(NC(=O)CSc2nnc(-c3ccoc3C)o2)n1	aSyn UTR act -111
N/C(=N\OC(=O)CCCc1ccccc1)c1ccccc1Cl	aSyn UTR act -98.1
Cc1[nH]c2ccccc2c1/C=C/c1nc2ccccc2c(=O)n1CCO	aSyn UTR act -62
O=C(/C=C/c1ccco1)Nc1cccc(NC(=O)/C=C/c2ccco2)n1	aSyn UTR act -192.9
COc1ccc(CNC(=O)C2COc3ccccc3O2)c(OC)c1 (stereo unspecified)	aSyn UTR act -75.5
O=C1c2ccccc2C(Nc2ccc3c(c2)OCCO3)N1c1ccc(Cl)cn1 (stereo unspecified)	aSyn UTR act -76
Cc1ccc(Nc2nc(C)cs2)cc1	aSyn UTR act -125.3
N#C/C(=C/c1ccc(N2CCCCCC2)o1)c1ccc(F)cc1	aSyn UTR act -110.7
CCOc1ccc(-c2nnc(SCC(=O)N3CCCC3)o2)cc1	aSyn UTR act -101
CC(C)Oc1cc(O)c2c(=O)c(-c3ccc(O)cc3)coc2c1	aSyn UTR act -138.3
C=CCN1C(=O)/C(=C2/Sc3ccc(OC)cc3N2C)SC1=Nc1ccc(OC)cc1	aSyn UTR act -79
C=CCNc1nc(-c2cc3ccccc3o2)cs1	aSyn UTR act -73
COc1ccc(S(=O)(=O)NCC2CCCN(Cc3ccc(OC)cc3F)C2)cc1 (stereo unspecified)	aSyn UTR act -90
c1cncc(-c2nc3ccccc3[nH]2)c1	aSyn UTR act -88.2
Cc1cc(=O)[nH]c(N=N/C(=N/Nc2ccc(O)cc2)c2ccccc2)n1	aSyn UTR act -100
CCc1ccc(-c2nc(CCl)cs2)cc1	aSyn UTR act -123
Cc1cc(N/N=C/c2ccc(O)c(C)c2O)nc(-c2ccccc2O)n1	none
Cn1c(SCc2ccccc2)nnc1-c1cnccn1	aSyn UTR act -130.6
CC(C)NC(=O)CCc1nnc(Cc2cccc(C(F)(F)F)c2)o1	aSyn UTR act -94.6
Cc1ccc(C(=O)Nc2ccc(C(=O)/C=C/c3cccs3)cc2)cc1	aSyn UTR act -200.6
COc1nccnc1NS(=O)(=O)c1ccc(NCc2cc(Br)ccc2O)cc1	aSyn UTR act -83
COc1ccc(C(=O)/C(=C/c2cccs2)c2nc3ccccc3o2)cc1	aSyn UTR act -135.8
CCC(=O)Nc1ccc(Cl)c(NC(=S)NC(=O)c2cc3ccccc3o2)c1	aSyn UTR act -95
